From PubChem BioAssay
An excerpt weighted towards active compounds, which were near 12% of everything screened.
WT yeast gro inh = growth inhibition of WT yeast, mitochondrial fusion screen; mitochondrial fusion phenotypic screen, WT strain; inhibition, % at 10 µM; 190,000 tested, 2.1% active; AID 1362; in the data active = inhibition above about 58%; tested in S. cerevisiae
ROMK mod = human ROMK K+ channel modulation, primary screen; P48048; Tet-inducible ROMK, thallium flux fluorescence; actives lie on both sides; B-score at 10 µM; 130,000 tested, 2% active;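 active = signal ratio slope over the read window, or its plate-corrected B-score, at least 3 SD from the plate mean, either direction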;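 note: B-score of the F/F0 ratio slope over 7 to 12 s after thallium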
KCC2 mod = modulators of human KCC2 chloride dependent transport | B-score of Tl+ flux slope (higher = more flux/activation; lower = inhibition) at 10 µM | Q9H2X9 | 190,000 tested, 2.2% active | AID 1456 | KCC2 cells, thallium flux FluoZin-2 fluorescence;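 active = thallium flux slope and its plate-corrected score both differing from the plate sample mean at a set confidence after two filtering rounds, in either direction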;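 note: slope of fluorescence scaled to starting intensity during 10 to 20 s after thallium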
Target sequence (Q9H2X9 whole entry, looked up): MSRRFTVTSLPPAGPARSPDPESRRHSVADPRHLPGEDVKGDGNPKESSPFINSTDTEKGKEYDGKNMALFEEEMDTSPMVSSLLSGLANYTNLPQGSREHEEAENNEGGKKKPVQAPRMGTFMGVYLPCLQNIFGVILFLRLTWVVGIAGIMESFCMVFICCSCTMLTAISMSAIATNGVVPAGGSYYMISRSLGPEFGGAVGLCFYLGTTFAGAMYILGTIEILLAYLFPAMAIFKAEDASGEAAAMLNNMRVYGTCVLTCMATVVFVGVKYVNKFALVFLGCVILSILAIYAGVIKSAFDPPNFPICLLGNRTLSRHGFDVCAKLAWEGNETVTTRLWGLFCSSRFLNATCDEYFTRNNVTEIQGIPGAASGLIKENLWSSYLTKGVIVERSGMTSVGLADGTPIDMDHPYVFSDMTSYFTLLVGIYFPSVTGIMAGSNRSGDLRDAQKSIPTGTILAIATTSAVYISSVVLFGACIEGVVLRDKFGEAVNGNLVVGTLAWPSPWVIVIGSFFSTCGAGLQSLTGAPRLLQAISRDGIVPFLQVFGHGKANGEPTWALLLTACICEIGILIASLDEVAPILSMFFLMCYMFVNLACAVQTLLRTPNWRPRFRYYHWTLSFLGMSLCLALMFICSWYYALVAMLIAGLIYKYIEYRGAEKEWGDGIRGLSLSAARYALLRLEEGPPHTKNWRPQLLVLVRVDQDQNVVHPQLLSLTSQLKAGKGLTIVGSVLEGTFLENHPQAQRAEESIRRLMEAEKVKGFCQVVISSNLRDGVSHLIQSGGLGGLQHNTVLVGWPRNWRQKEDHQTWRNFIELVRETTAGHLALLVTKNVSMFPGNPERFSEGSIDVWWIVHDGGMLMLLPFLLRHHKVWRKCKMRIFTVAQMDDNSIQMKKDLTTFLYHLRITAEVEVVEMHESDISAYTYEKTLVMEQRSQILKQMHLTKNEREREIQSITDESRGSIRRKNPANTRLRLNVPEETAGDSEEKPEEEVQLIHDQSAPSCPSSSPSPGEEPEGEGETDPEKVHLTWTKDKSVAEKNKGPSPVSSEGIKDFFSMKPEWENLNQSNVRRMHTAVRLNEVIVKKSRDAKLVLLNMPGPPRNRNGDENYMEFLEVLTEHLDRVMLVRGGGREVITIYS
Lmaj promast = reduces viability of Leishmania major promastigotes. resazurin fluorescence viability. inhibition, % at 10 µM. 200,000 tested, 9% active; in the data active = inhibition above about 50%;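 note: promastigotes grown with compound for 44 hours at 28 °C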
Calpain2 inh = blocks pig calpain II enzyme activity | purified calpain II, fluorogenic peptide substrate, 30 min | inhibition, % at 16 µM | 220,000 tested, 0.37% active | AID 1236;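 active = inhibition above about 50%, limit read from the data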
KCC2 secondary = confirmation of human KCC2 transport modulators | shares compounds with KCC2 mod | HEK293-KCC2, thallium flux, FluoZin2 fluorescence; stronger effect = higher value | normalised thallium flux (F/F0 slope) at 10 µM | 3,700 tested, 15% active | AID 1713;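 active = thallium flux slope above the same plate's solvent-only control mean plus 3 SD; inconclusive = the two replicate wells disagree; inactive = no significant difference from solvent-only control wells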
KCC2 bumet counter = thallium flux persisting under bumetanide in KCC2 cells, counter-screen secondary assay; normalized thallium flux at 10 µM; 3,700 tested, 49% active; AID 1714; shares compounds with KCC2 mod; HEK293-KCC2 + bumetanide/ouabain, thallium flux FluoZin2; stronger effect = higher value;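 active = thallium entry rate above the same plate's blocked-transporter control wells by more than 3 SD; inconclusive = the two repeat wells disagree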;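 note: raw slope of fluorescence over initial fluorescence between 10 and 20 s after thallium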
KCC2 secondary2 = KCC2 (human) modulation, second secondary assay; shares compounds with KCC2 mod; HEK293-KCC2, thallium flux FluoZin2 fluorescence; actives lie on both sides; F/F0 rise rate, 10–20 s post-thallium; normalized thallium flux at 10 µM; 3,700 tested, 23% active;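 active = thallium flux slope more than 3 SD above or below the plate's solvent-only control mean, mostly below; inconclusive = the two repeat wells disagreed; inactive = no significant shift from solvent-only controls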;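 note: raw slope with 0.1% DMSO as baseline and bumetanide as block control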
HEK293 Tl flux = parental HEK flux effect, counter-screen; HEK293 parental cells, thallium flux FluoZin2, ouabain; baseline-ratio fluorescence slope, 10–20 s after thallium; shares compounds with KCC2 mod; thallium flux rate (normalised fluorescence) at 10 µM; 3,700 tested, 46% active; AID 1716;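 active = thallium flux rate significantly above the same plate's solvent-only control wells, beyond their mean plus 3 SD; inconclusive = the two replicate wells gave conflicting results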
KCC2 ouabain = confirmation of human KCC2 modulators with ouabain; shares compounds with KCC2 mod; AID 1717; 3,700 tested, 48% active; HEK293-KCC2, thallium flux FluoZin2 fluorescence; bidirectional: low = inhibitor, high = activator; raw Tl+ flux slope (below DMSO = inhibition, above = activation) at 10 µM;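 active = thallium flux slope beyond 3 SD from same-plate DMSO control mean in most replicates, usually higher, sometimes lower; inconclusive = repeat tests gave conflicting results; inactive = no significant difference from controls in most replicates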;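 note: slope of initial-normalized fluorescence between seconds 10 and 20 after thallium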
HEK counter2 = parental HEK flux effect, counter-screen 2. shares compounds with KCC2 mod. HEK293 parental, thallium flux FluoZin-2 fluorescence slope. thallium flux slope at 10 µM. 3,700 tested, 33% active. AID 1718;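 active = thallium flux slope above the same plate's solvent-control mean plus 3 SD in both duplicate wells; inconclusive = duplicate wells that disagreed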;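 note: run without ouabain in cells lacking the KCC2 cotransporter; slope of fluorescence scaled to its starting value between 10 and 20 s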
* = called active by the depositor; ? = inconclusive; nt = not tested or not shown.

SMILES	WT yeast gro inh	ROMK mod	KCC2 mod	Lmaj promast	Calpain2 inh	KCC2 secondary	KCC2 bumet counter	KCC2 secondary2	HEK293 Tl flux	KCC2 ouabain	HEK counter2
CC1CC(C)CN(S(=O)(=O)c2cccc(C(=O)OCCN3CCCC3=O)c2)C1 (centres undefined)	-4.2	-1.14	-0.303	-1.5	14.7	nt	nt	nt	nt	nt	nt
C=CCN(C(=O)CSC1=NC(=O)CN1C(C)=O)c1nc(C)c(-c2ccccc2)s1	6.8	-0.933	10*	89.1*	7.8	0.00758	0.0232*	0.0356	0.0224*	0.0299*	0.0188*
CC(=O)c1cccc(NC(=O)COC(=O)COc2c(Cl)cc(Cl)c3ccc(C)nc23)c1	22.6	nt	4.6*	-6.0	-12.0	0.0103	0.0192*	0.0319	0.0128*	0.025	0.0113*
Cc1cccnc1CN1CCN(Cc2nc(Cc3cccc(F)c3)no2)CC1	9.1	-0.0591	0.611	-2.8	12.7	nt	nt	nt	nt	nt	nt
Cn1c(O)c(N=Nc2ccc(F)cc2)c2ccccc21	2.4	-1.8	-0.0418	-6.7	-6.4	nt	nt	nt	nt	nt	nt
O=C(Nc1ccc(-c2noc(CCc3ccccc3)n2)cc1)c1ccco1	4.3	-0.355	-2.97	-6.6	23.7	nt	nt	nt	nt	nt	nt
CC1=CC(C)(C)n2c(O)c(N=NC(N)=S)c3c(C)ccc1c32	6.3	nt	3.8*	5.4	-6.3	0.0115	0.0118*	0.0354	0.0164*	0.0233	?
COc1ccc(CNc2oc(COc3ccccc3)nc2C#N)cc1	7.0	-1.12	nt	0.3	3.3	0.00748	?	0.0308	0.00702	?	0.00964
Cc1cccc(NC(=S)N=Nc2c(O)n(C)c3ccc(S(=O)(=O)N4CCOCC4)cc23)c1	39.0	0.0381	10.5*	10.8	-41.4	?	0.0553*	0.0314	0.0187*	0.0265	?
COCCn1c(SCC(=O)c2c(N)n(C)c(=O)n(C)c2=O)nc2ccccc21	4.7	1.47	0.633	-1.8	9.2	nt	nt	nt	nt	nt	nt
O=c1c2ccccc2[nH]c(=S)n1CCc1ccccc1	-19.6	1.21	29.1*	-7.8	3.4	0.0271*	0.0721*	0.0381	0.11*	0.0606*	0.0551*
O=C(NC(=S)NCc1ccc2c(c1)OCO2)c1ccccc1	13.7	-0.223	12*	42.8	6.5	0.00911	0.019*	0.0268	0.00902*	?	?
CC1(C)CC2(CCO1)N1CC3(C)CN2CC(C)(C1)C3=O (centres undefined)	nt	nt	1.43	-5.8	nt	nt	nt	nt	nt	nt	nt
Cc1[nH]c2ccccc2c1C(c1ccccn1)N1CCCC1 (centres undefined)	-11.5	-0.0508	-0.267	20.4	-10.0	nt	nt	nt	nt	nt	nt
O=C1Cc2ccccc2C(=O)N1CCc1ccccc1	15.1	nt	nt	-4.4	23.5	0.00667	0.00469	0.0277	0.00739	0.0181	0.0107
CCCCC(=O)NNC(=S)NC(=O)c1ccc(C)cc1	42.3	1.8	39.2*	2.4	6.1	0.0254*	0.0643*	0.0527*	0.0524*	0.0519*	0.0559*
OCC(O)C1OC(Nc2ccc(Cl)cc2)C(O)C1O (centres undefined)	nt	0.586	-0.0497	nt	-4.6	nt	nt	nt	nt	nt	nt
c1nc2n(n1)C1=C(CCCC1)C1(CCCCC1)N2	6.4	0.198	1.43	30.6	19.0	nt	nt	nt	nt	nt	nt
CCOc1ccccc1N1CCN(C/C=C/c2ccc(N(C)C)cc2)CC1	15.4	nt	-1.06	8.0	-40.5	nt	nt	nt	nt	nt	nt
Fc1c(F)c(F)c(/C=N/NC(=S)Nc2cccnc2)c(F)c1F	1.6	0.31	19.2*	0.3	-20.1	0.00992	0.0295*	0.036	0.0152*	?	?
Cc1ccc(/C=N/Nc2cn[nH]c(=O)n2)o1	5.6	-0.394	0.036	-6.1	-17.5	nt	nt	nt	nt	nt	nt
CC1=C(C)C(C)=C(C#N)C(=C(C#N)C#N)N1	nt	1.33	0.00469	nt	-143.2	nt	nt	nt	nt	nt	nt
CN1CCN(C(=O)c2cn(-c3ccccc3)nc2-c2cccs2)CC1	-13.8	-1.81	0.00236	-4.6	2.9	nt	nt	nt	nt	nt	nt
CCC(C)n1c(=S)[nH]c2ccccc2c1=O (centres undefined)	13.3	2.28	101*	27.5	15.4	0.0422*	0.142*	0.0546*	0.133*	0.11*	0.0392*
COc1cc(S(=O)(=O)Nc2ccccn2)ccc1F	-25.6	1.14	nt	-4.8	-33.8	nt	nt	nt	nt	nt	nt
SMILES	WT yeast gro inh	ROMK mod	KCC2 mod	Lmaj promast	Calpain2 inh	KCC2 secondary	KCC2 bumet counter	KCC2 secondary2	HEK293 Tl flux	KCC2 ouabain	HEK counter2
O=[N+]([O-])c1ccc(Sc2cccc[n+]2[O-])c2nonc12	nt	nt	8.35*	nt	22.3	0.00957	0.0229*	0.0295	0.0149*	0.0234	?
CCC(=O)NC(=S)NNC(=O)COc1ccc(Br)cc1	23.9	0.547	7.62*	74.3*	-27.5	0.00721	0.019*	0.0312	0.018*	?	0.0154*
COc1cc(NC(=O)c2ccc(COc3ccccc3Br)o2)cc(OC)c1OC	49.4	-0.0111	nt	68.0*	-77.0	0.00549	0.00455	0.0246*	0.0061*	0.0154*	0.0104
CCn1c(-c2ccccc2O)n[nH]c1=S	3.7	nt	-0.0129	-2.2	8.0	nt	nt	nt	nt	nt	nt
Cc1c(Cc2ccccc2)c(=O)oc2cc(OCc3ccc(C(=O)O)cc3)ccc12	-4.1	-0.0699	-4.23*	-6.9	-317.4	0.00812	0.00561	0.0353	0.00625*	?	0.0108
CC1CCCC(NC(=O)Cc2ccc(Br)cc2)C1C (centres undefined)	2.0	-0.467	0.0433	5.1	-14.5	nt	nt	nt	nt	nt	nt
Cc1sc2ncn(CC(=O)OCC(=O)NC(C)(C)C)c(=O)c2c1C	-12.5	nt	nt	-0.6	1.7	0.00677	0.00502	0.0301	0.008	0.0188	0.0115
Cc1ccc(SCCNC(=O)c2ccc(C)c(S(=O)(=O)Nc3ccccc3C)c2)cc1	-9.1	nt	nt	99.2*	13.3	0.00815	?	0.0267	0.00641	0.0146*	0.0102
Cc1ccc(NC(=O)CCC(=O)NNC(=O)c2ccccc2)c(C)c1	0.8	0.21	nt	-1.8	-28.3	nt	nt	nt	nt	nt	nt
CC1=CCCC(C)(C)C1/C=C/C(C)=N/NC(=O)c1ccncc1 (centres undefined)	16.6	-0.902	5.29*	14.4	0.4	?	0.0459*	0.0317	0.0158*	?	0.0123*
Cc1cccc(N2CCN(C(=S)NCCc3ccccc3)CC2)c1C	7.9	1.04	-0.189	31.3	8.7	nt	nt	nt	nt	nt	nt
FC(F)(F)c1nc2ccccc2nc1N/N=C\c1ccccc1	-5.6	nt	nt	0.7	10.6	0.00732	0.00588*	0.0295	0.0086	0.02	0.0121
CCOC(=O)c1sc(NC(=S)NC(=O)c2ccccc2)nc1C	10.9	1.56	54.4*	-5.6	-18.9	0.00554	0.0892*	0.0709*	0.0629*	0.0807*	0.0553*
